Calls of active or inactive are those of the source. Unless noted, how the calls were made is not given here.
Experiments:
[1] = A549 cell viability effects, profiling panel, calcein-AM fluorescence, 48 h, basal (AID 1162); details: higher = more signal; further: test concentration not given here
[2] = adipocyte viability effects, profiling panel, cell-based, 3T3-L1 adipocytes, calcein-AM fluorescence, 48 h, basal (AID 1163); details: 3T3-L1 adipocytes viability, higher = more signal; further: test concentration not given here
[3] = HepG2 cell viability effects, profiling panel, calcein-AM fluorescence, 48 h, basal (AID 1164); details: higher = more signal; further: test concentration not given here
[4] = MM1S cell viability effects, profiling panel, calcein-AM fluorescence, 48 h, basal (AID 1165); details: higher = more signal;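 further: viability of MM1S multiple myeloma cells under basal unstimulated conditions; test concentration not given here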
[5] = basal RPMI8226 viability, no added stimulus, profiling panel, cell-based, calcein-AM fluorescence, 48 h, PK04 Diversity Set (AID 1166); details: RPMI8226 myeloma viability, higher = more signal;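 further: cells grown under basal conditions without added stimulus; test concentration not given here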
[6] = basal HepG2 mitochondrial membrane potential changes, profiling panel, cell-based, JC-1 fluorescence, 24 h, 100 nL compound (AID 1167); details: higher = more signal; further: test concentration not given here
[7] = basal 3T3-L1 adipocyte mitochondrial potential changes, profiling panel, cell-based, JC-1 fluorescence, 3T3-L1 adipocytes, 24 h, 100 nL compound (AID 1168); details: JC-1 mitochondrial fluorescence, higher = more signal, called active from +8 up or from −8 down; further: test concentration not given here
[8] = basal RPMI8226 mitochondrial membrane potential changes, profiling panel, cell-based, JC-1 fluorescence, 24 h, 100 nL compound (AID 1169); details: RPMI8226 myeloma, JC-1 mitochondrial potential fluorescence, higher = more signal; further: test concentration not given here
[9] = basal MM1S mitochondrial membrane potential changes, profiling panel, cell-based, JC-1 fluorescence, 24 h, 100 nL compound (AID 1170); details: higher = more signal; further: test concentration not given here
[10] = A549 lung cancer cell viability effects, profiling panel, resazurin fluorescence, 24 h, PK04 Diversity Set (AID 1171); details: higher = more signal, called active from +8 up or from −8 down; further: test concentration not given here
[11] = HepG2 liver cancer cell viability effects, profiling panel, resazurin fluorescence, 24 h, PK04 Diversity Set (AID 1172); details: higher = more signal; further: test concentration not given here
[12] = basal S. cerevisiae growth modulation, no modifier, primary screen, OD600, strain BY4716, 24 h, basal condition (AID 1173); details: OD600, 24 h, higher = more signal, called active from +8 up or from −8 down
[13] = MM1S myeloma cell viability, profiling panel, resazurin fluorescence, basal, 24 h, PK04 Diversity Set (AID 1174); details: higher = more signal, called active from +8 up or from −8 down;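 further: MM1S multiple myeloma cell line; test concentration not given here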
[14] = biological target: Dihydroorotate dehydrogenase (quinone), mitochondrial (Plasmodium falciparum (isolate 3D7)) (UniProt Q08210); experiment: PfDHODH enzyme inhibitors, primary screen, biochemical, C-terminal His tag, absorbance 600 nm (AID 1175); details: DCIP absorbance 600 nm, higher = more signal, called active from +8 up or from −8 down;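 further: recombinant parasite enzyme with a five histidine tag at its C terminus; test concentration not given here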
[15] = P. aeruginosa biofilm formation inhibitors, primary screen, strain PAO1, LB-PBS medium, absorbance 600 nm (AID 1176); further: test concentration not given here; details: P. aeruginosa PAO1 growth/biofilm, A600, 12 h; higher = more signal
[16] = S. cerevisiae RM11-1a growth modifiers, primary screen, strain RM11-1a, OD600, basal, 24 h (AID 1177); details: OD600, 24 h, higher = more signal, called active from +8 up or from −8 down;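 further: cultures grown under basal conditions with no added stressor; test concentration not given here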
[17] = E. coli acrAB mutant growth effects, primary screen, E. coli filamentation inducers, strain DRC39, OD650, 24 h (AID 1178); details: higher = more signal, called active from +8 up or from −8 down;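 further: growth measured as culture turbidity by optical density at 650 nm; test concentration not given here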
[18] = E. coli acrAB mutant growth effects, primary screen, E. coli filamentation inducers, strain DRC39, OD650, 48 h (AID 1179);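 further: screen aims at cell division blockers that make cells filament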; details: E. coli DRC39 delta-acrAB growth, higher = more signal, called active from +8 up or from −8 down
[19] = RPMI8226 myeloma cell viability, profiling panel, resazurin fluorescence, basal, 24 h, PK04 Diversity Set (AID 1180); details: higher = more signal;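 further: RPMI8826 multiple myeloma cell line at 5000 cells per well; test concentration not given here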
[20] = biological target: E3 ubiquitin-protein ligase XIAP (Homo sapiens) (UniProt P98170); experiment: XIAP binders, primary screen, biophysical, small-molecule microarray, fluorescence 635 nm (AID 1181); details: small-molecule microarray binding, higher = more signal;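 further: score merges 667 nm emission and signal to noise over triplicate slides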
Chain of E3 ubiquitin-protein ligase XIAP (Homo sapiens) (P98170 whole entry, looked up): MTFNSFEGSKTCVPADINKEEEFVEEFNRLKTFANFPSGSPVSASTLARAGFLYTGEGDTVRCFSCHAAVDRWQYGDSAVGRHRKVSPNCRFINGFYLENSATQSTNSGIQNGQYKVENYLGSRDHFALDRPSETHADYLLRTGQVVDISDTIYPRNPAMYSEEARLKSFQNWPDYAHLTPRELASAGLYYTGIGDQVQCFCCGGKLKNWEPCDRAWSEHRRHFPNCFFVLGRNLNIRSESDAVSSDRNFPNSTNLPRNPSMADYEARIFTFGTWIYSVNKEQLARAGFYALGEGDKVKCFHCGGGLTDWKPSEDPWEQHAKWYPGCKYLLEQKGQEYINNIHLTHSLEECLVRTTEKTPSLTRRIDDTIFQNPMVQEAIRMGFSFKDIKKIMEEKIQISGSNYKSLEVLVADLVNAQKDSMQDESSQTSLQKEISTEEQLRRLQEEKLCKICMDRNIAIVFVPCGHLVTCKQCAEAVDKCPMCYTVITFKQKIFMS

Chain of Dihydroorotate dehydrogenase (quinone), mitochondrial (Plasmodium falciparum (isolate 3D7)) (Q08210 whole entry, looked up): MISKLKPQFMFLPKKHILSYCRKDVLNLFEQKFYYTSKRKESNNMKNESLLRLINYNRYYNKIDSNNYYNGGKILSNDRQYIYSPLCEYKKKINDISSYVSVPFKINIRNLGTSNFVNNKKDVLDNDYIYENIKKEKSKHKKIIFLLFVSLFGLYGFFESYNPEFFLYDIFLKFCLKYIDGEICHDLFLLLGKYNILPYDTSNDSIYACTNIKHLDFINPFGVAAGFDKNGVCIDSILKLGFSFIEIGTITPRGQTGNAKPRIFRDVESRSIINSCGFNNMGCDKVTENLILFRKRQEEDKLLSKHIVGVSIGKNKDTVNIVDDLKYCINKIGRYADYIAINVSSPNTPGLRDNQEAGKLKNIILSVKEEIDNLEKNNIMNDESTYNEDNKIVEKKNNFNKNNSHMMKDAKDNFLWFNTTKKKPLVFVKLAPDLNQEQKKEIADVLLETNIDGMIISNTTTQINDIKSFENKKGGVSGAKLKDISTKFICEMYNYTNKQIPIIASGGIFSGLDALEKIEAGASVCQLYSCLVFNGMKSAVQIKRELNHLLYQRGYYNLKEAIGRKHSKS

| Structure (SMILES) | z-score [1] | z-score [2] | z-score [3] | z-score [4] | z-score [5] | z-score [6] | z-score [7] | z-score [8] | z-score [9] | z-score [10] | z-score [11] | z-score [12] | z-score [13] | composite z-score [14] | z-score [15] | z-score [16] | z-score [17] | z-score [18] | z-score [19] | composite z-score [20] |
| --- | --- | --- | --- | --- | --- | --- | --- | --- | --- | --- | --- | --- | --- | --- | --- | --- | --- | --- | --- | --- |
| COCCOC(=O)N1C(=O)[C@@]2(c3cc(C#CCC(C(=O)OC)C(=O)OC)ccc31)[C@H](C(=O)N1CCCCCCC1)[C@H]1C(=O)O[C@H](c3ccccc3)[C@H](c3ccccc3)N1[C@@H]2c1ccc(O)cc1 | -0.0336 | 1.25 | -0.125 | -0.575 | -1.39 | 0.503 | 1.1 (inactive) | 0.439 | 0.579 | 0.616 (inactive) | -0.124 | -0.0861 (inactive) | 1.09 (inactive) | 1.49 (inactive) | 0.1 (inactive) | 0.451 (inactive) | -0.543 (inactive) | -0.86 (inactive) | 0.646 | 0.312 |
| COC(=O)[C@]1(Cc2ccccc2N=[N+]=[N-])N=C(c2ccc(OCCCO)cc2)O[C@@H]1c1ccccc1 | -3.71 | 0.561 | -5.71 | -3.66 | -4.01 | -2.54 | 0.911 (inactive) | -1.01 | -2.86 | -5.19 (inactive) | -6.11 | -1.69 (inactive) | -8.86 (active) | 0.106 (inactive) | 0.783 (inactive) | 1.53 (inactive) | 2.06 (inactive) | 1.55 (inactive) | -7.19 | 0.007 |
| NC(=O)[C@@H]1[C@H]2C(=O)O[C@H](c3ccccc3)[C@H](c3ccccc3)N2[C@H](c2ccccc2OCCO)[C@@]12C(=O)Nc1ccc(C#CCCO)cc12 | 0.888 | 1.27 | 0.133 | 0.448 | -3.68 | -0.945 | 0.783 (inactive) | -1.11 | 0.068 | 0.461 (inactive) | 1.06 | -1.45 (inactive) | -0.476 (inactive) | -0.58 (inactive) | -0.104 (inactive) | 0.895 (inactive) | 0.386 (inactive) | -0.318 (inactive) | -1.29 | -0.0048 |
| COCCOC(=O)N1C(=O)[C@@]2(c3cc(C#Cc4ccc(OC)cc4)ccc31)[C@H](C(N)=O)[C@H]1C(=O)O[C@H](c3ccccc3)[C@H](c3ccccc3)N1[C@@H]2c1ccc(OCCO)cc1 | -1.42 | 0.879 | -0.656 | -1.79 | -2.31 | -1.59 | 2.52 (inactive) | -0.57 | -1.39 | 0.676 (inactive) | 0.0456 | 1.61 (inactive) | -1.41 (inactive) | -0.0352 (inactive) | 1.71 (inactive) | 2.42 (inactive) | -0.315 (inactive) | -0.697 (inactive) | -1.82 | -0.157 |
| O=C1OCCC=C[C@H]2OC34C=CCN(Cn5nnc6ccccc65)C(=O)[C@H]3N(CCCCCO)C(=O)[C@@H]4C12 (stereo not given in full) | -0.0295 | 0.43 | 0.293 | 1.75 | 0.723 | 0.742 | 0.117 (inactive) | 0.0919 | -1.19 | -0.605 (inactive) | -0.444 | 0.994 (inactive) | 0.241 (inactive) | -0.951 (inactive) | -0.0432 (inactive) | 0.137 (inactive) | 0.672 (inactive) | 0.774 (inactive) | 0.618 | -0.0943 |
| COCCOC(=O)N1C(=O)[C@@]2(c3cc(C#CCNC(N)=O)ccc31)[C@H](c1ccc(OCCO)cc1)N1[C@H](c3ccccc3)[C@H](c3ccccc3)OC(=O)[C@H]1[C@@H]2C(=O)N1CCN(c2ncccn2)CC1 | -0.142 | 0.169 | -0.123 | -0.216 | 0.191 | -1.76 | 1 (inactive) | 0.118 | -0.572 | 1.28 (inactive) | 0.26 | 1.51 (inactive) | -0.0528 (inactive) | -0.239 (inactive) | 2.5 (inactive) | 2.05 (inactive) | -0.157 (inactive) | -0.327 (inactive) | 0.0246 | 0.1 |
| COCCCNC(=O)[C@@]1(Cc2ccccc2CN=[N+]=[N-])N=C(c2ccc(OCCCO)cc2)O[C@H]1c1ccccc1N=[N+]=[N-] | -0.121 | -0.0406 | 0.35 | -1.34 | -3.87 | 1.36 | 1.98 (inactive) | -1.06 | -0.156 | -1.47 (inactive) | -0.208 | -0.255 (inactive) | -1.18 (inactive) | 1.13 (inactive) | 0.413 (inactive) | 0.587 (inactive) | 1.86 (inactive) | 1.08 (inactive) | -2.65 | -0.0592 |

From PubChem BioAssay
